# Data taken from the supplement of paper PMC7156485.
# Values without a mark were called inactive.
# Tested on: HCC1569
# Experiment: H1.0 immunofluorescence intensity relative to DMSO (% of DMSO); higher = stronger H1.0 induction, active = 140 or more
# Conditions: concentration: 10 µM; 24 h
# Method in brief: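 HCC1569 and TDF cells (800 per well, 384-well plates, RPMI with 10% FBS) were treated with compounds at 10 µM for 24 h at 37 °C, in triplicate. Cells were fixed in 3.7% formaldehyde and stained with a rabbit anti-H1.0 antibody, an AlexaFluor 647 secondary and DAPI; six fields per well were imaged at ×10. H1.0 nuclear intensity or cell number is expressed as percent of the plate DMSO control, taking the median of replicates. HCC1569 values were smoothed for positional effects.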
# 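Also: TDF is a line of transformed human dermal fibroblasts of mesenchymal origin.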
row,SMILES,H1.0 immunofluorescence intensity
1,CCCCCCCCCCCCCCCC(=O)NC(COP(=O)(O)O)C(=O)O (stereo not given),98.9
2,COc1c2occc2cc2ccc(=O)oc12 [Xanthotoxin],103
3,"CCOC(=O)c1csc(Nc2ccc(Cl)cc2)n1 [ethyl 2-(4-chloroanilino)-1,3-thiazole-4-carboxylate]",113
4,"Brc1c(Br)c(Br)c2n[nH]nc2c1Br [TBB - 4,5,6,7-Tetrabromobenzotriazole]",104
5,O=C(O)Cc1nn(Cc2nc3cc(C(F)(F)F)ccc3s2)c(=O)c2ccccc12,97.7
6,Br.Br.NC(N)=NCCSSCCN=C(N)N [Guanidinoethyl disulfide dihydrobromide],98.8
7,"Br.Br.N=C(N)SCCc1cccc(CCSC(=N)N)c1 [1,3-PBIT dihydrobromide]",98.4
8,NC(Cc1cccc(-c2ccccc2CP(=O)(O)O)c1)C(=O)O (stereo not drawn) [Phenylbenzene-omega-phosphono-alpha-amino acid],105
9,CCCCCCCCCCCCCCCC(=O)NCCO [Palmitoylethanolamide],90.6
10,Oc1ccc(C=Cc2cc(O)cc(O)c2)cc1 [Resveratrol],113
11,CCCCCCCCCCCCCC(=O)NC(C)C(O)c1ccccc1 [D-erythro MAPP],94.7
12,CC=CCC=CCCC(=O)C1OC1C(N)=O (stereo not given) [Cerulenin],111
13,Cc1ccc(C(=O)c2ccc(CC(=O)O)n2C)cc1 [Tolmetin],104
14,CCCN1CCCC[C@H]1C(=O)Nc1c(C)cccc1C.Cl.O,113
15,Cc1ccc(CN2C(=O)S/C(=C\c3ccc(Cl)cc3)C2=O)cc1,97.2
16,C=CC(=O)Nc1cc2c(Nc3ccc(F)c(Cl)c3)ncnc2cc1OCCCN1CCOCC1.Cl.Cl [Canertinib],125
17,CC(=O)SCC(Cc1ccccc1)C(=O)NCC(=O)OCc1ccccc1 (stereo not given) [Racecadotril],104
18,COc1ccc2[nH]c(I)c(CCNC(C)=O)c2c1 [2-Iodomelatonin],93.2
19,CCCN(CCC)C(=O)C(CCC(=O)O)NC(=O)c1ccccc1 (stereo not given) [Proglumide],88
20,O.O=c1c(O)c(-c2ccc(O)cc2O)oc2cc(O)cc(O)c12,98.8

row,SMILES,H1.0 immunofluorescence intensity
1,Cc1cnc(Nc2ccc(N3CCN(C)CC3)cc2)nc1Nc1cccc(S(=O)(=O)NC(C)(C)C)c1,174 (active)
2,CC(C)(C)c1cc(O)ccc1O [tert-Butylhydroquinone],89.1
3,O=C(O)c1ccc2ccccc2c1O.OCc1cc(C(O)CNCCCCCCOCCCCc2ccccc2)ccc1O (stereo not given) [Salmeterol xinafoate],121
4,"CCCC(=O)O[C@]1(C(=O)CO)CC[C@H]2[C@@H]3CCC4=CC(=O)CC[C@]4(C)[C@H]3[C@@H](O)C[C@@]21C [(11beta)-11,21-dihydroxy-3,20-dioxopregn-4-en-17-yl butyrate]",102
5,CS(=O)c1ccc(-c2nc(-c3ccc(F)cc3)c(-c3ccncc3)[nH]2)cc1.Cl (stereo not given),117
6,C=CC1(C)CC(=O)C2(O)C(C)(O1)C(OC(C)=O)C(O)C1C(C)(C)CCC(O)C12C (stereo not given) [Forskolin],96.6
7,CCN(CC)CC(=O)Nc1c(C)cccc1C.Cl [Lidocaine hydrochloride],94.4
8,COC(=O)c1ccc2c(c1)nc(NC(=O)c1ccccc1)n2CCCc1ccccc1,88.3
9,Cc1cc(I)ccc1Nc1c(C(=O)NOCC2CC2)cc(F)c(F)c1F,116
10,CC#CCOC(=O)c1c(C)nc2sc3c(c2c1N)CCC(O)C3 (stereo not given),134
11,CCCCCCCCCCCCCCC(O)C(O)C(N)CO (stereo not given) [Phytosphingosine],104
12,CNS(=O)(=O)Cc1ccc2[nH]cc(CCN(C)C)c2c1.O=C(O)CCC(=O)O [Sumatriptan Succinate],114
13,Cc1cc(Nc2nc(-c3ccccc3)nc3ccccc23)n[nH]1 [GSK-3 Inhibitor XIII],182 (active)
14,CCCCCCCC/C=C\CCCCCCCC(N)=O [(9Z)-9-octadecenamide],98.7
15,O=C(O)CCc1nc(-c2ccccc2)c(-c2ccccc2)o1 [Oxaprozin],97.7
16,COc1cc(CCC(C)=O)ccc1O [Vannilylacetone],93.5
17,COC(=O)Nc1nc2ccc(C(=O)c3cccs3)cc2[nH]1 [Nocodazole],136
18,CC(c1cc2ccccc2s1)N(O)C(N)=O (stereo not given) [Zileuton],101
19,Cc1ccc(N(CC2=NCCN2)c2cccc(O)c2)cc1 [Phentolamine],96.6
20,CN(Cc1cnc2nc(N)nc(N)c2n1)c1ccc(C(=O)NC(CCC(=O)O)C(=O)O)cc1 (stereo not given) [Methotrexate],87
